This is an account of results in PubChem BioAssay (EPA / NIEHS).

What is called AC50 is the concentration at which the activity in the assay is half-maximal.

Read-out in experiment [1]: Cyclin D1 (CCND1), CCND1 (gene 595)
Description: LTEA_HepaRG_CCND1: Life Technologies and Expression Analysis (LTEA) Assay for Cyclin D1 (CCND1) using HepaRG (AID 2283451). As to conditions: mRNA level, 48 h; actives raise or lower the signal. In a few lines:
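Differentiated human HepaRG cells in serum-free induction medium were exposed 48 h to eight half-log concentrations up to 100 uM in 0.5% DMSO; mRNA quantified by TaqMan qRT-PCR, normalized to ACTB, GAPDH, POLR2A, fitted bidirectionally versus DMSO.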

Read-out in experiment [2]: catalase (CAT), CAT (gene 847)
As to the kind of experiment: LTEA_HepaRG_CAT: Life Technologies and Expression Analysis (LTEA) Assay for catalase (CAT) using HepaRG (AID 2283452). As to conditions: mRNA level, 48 h; actives raise or lower the signal. In a few lines:
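HepaRG cells in serum-free induction medium, 0.5% DMSO vehicle, exposed 48 h in duplicate over 8 half-log concentrations from 100 uM. CAT mRNA measured by qRT-PCR, normalized to ACTB, GAPDH, POLR2A; bidirectional fit versus DMSO.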

Read-out in experiment [3]: flavin-containing dimethylaniline monooxygenases 3 (FMO3), FMO3 (gene 2328)
Description: LTEA_HepaRG_FMO3: Life Technologies and Expression Analysis (LTEA) Assay for flavin-containing dimethylaniline monooxygenases 3 (FMO3) using HepaRG (AID 2283453). As to conditions: mRNA level, 48 h; actives raise or lower the signal. In outline: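 Differentiated HepaRG cells in serum-free induction medium, exposed 48 h in duplicate to 8 half-log concentrations up to 100 uM in 0.5% DMSO. FMO3 mRNA by qRT-PCR, normalized to ACTB, GAPDH, POLR2A; bidirectional fit vs DMSO.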

Read-out in experiment [4]: Cytochrome P450 (CYP1A1), CYP1A1 (gene 1543)
As to the kind of experiment: LTEA_HepaRG_CYP1A1: Life Technologies and Expression Analysis (LTEA) Assay for Cytochrome P450 (CYP1A1) using HepaRG (AID 2283454). As to conditions: mRNA level, 48 h; actives raise or lower the signal. In outline: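 Differentiated HepaRG cells in serum-free induction medium were exposed in duplicate for 48 h to eight half-log concentrations up to 100 uM in 0.5% DMSO. CYP1A1 mRNA was quantified by TaqMan qRT-PCR, normalized to ACTB, GAPDH and POLR2A.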

Read-out in experiment [5]: CFLAR gene, CFLAR (gene 8837)
Description: LTEA_HepaRG_CFLAR: Life Technologies and Expression Analysis (LTEA) Assay for CFLAR gene using HepaRG (AID 2283455). The note with it: mRNA level, 48 h; actives raise or lower the signal. In a few lines: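 Differentiated HepaRG cells in serum-free induction medium were exposed 48 h in duplicate to eight half-log concentrations up to 100 uM in 0.5% DMSO; mRNA measured by TaqMan qRT-PCR, normalized to ACTB, GAPDH, POLR2A; bidirectional fitting versus DMSO.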

Read-out in experiment [6]: Forkhead box O1 (FOXO1), FOXO1 (gene 2308)
Description: LTEA_HepaRG_FOXO1: Life Technologies and Expression Analysis (LTEA) Assay for Forkhead box O1 (FOXO1) using HepaRG (AID 2283456). The note with it: mRNA level, 48 h; actives raise or lower the signal. In outline:
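Differentiated HepaRG cells, in serum-free induction medium with 0.5% DMSO, exposed 48 h in duplicate to 8-point half-log series from 100 uM. FOXO1 mRNA measured by TaqMan qRT-PCR, normalized to ACTB, GAPDH, POLR2A; bidirectional fit versus DMSO.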

Read-out in experiment [7]: growth arrest and DNA damage 45 (GADD45A), GADD45A (gene 1647)
Description: LTEA_HepaRG_GADD45A: Life Technologies and Expression Analysis (LTEA) Assay for growth arrest and DNA damage 45 (GADD45A) using HepaRG (AID 2283458). The note with it: mRNA level, 48 h; actives raise or lower the signal. In outline:
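Cells plated and cultured 48 h, switched to serum-free induction medium, then dosed for 48 h (100 uM top, half-log dilutions, 0.5% DMSO). RNA was isolated and transcript measured by Fluidigm qRT-PCR.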

Read-out in experiment [8]: Forkhead box O3 (FOXO3), FOXO3 (gene 2309)
As to the kind of experiment: LTEA_HepaRG_FOXO3: Life Technologies and Expression Analysis (LTEA) Assay for Forkhead box O3 (FOXO3) using HepaRG (AID 2283459). The note with it: mRNA level, 48 h; actives raise or lower the signal. In outline: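 Differentiated human HepaRG cells, 48 h post-plating, exposed in duplicate for 48 h in serum-free induction medium; 8-point half-log series from 100 uM in 0.5% DMSO. FOXO3 mRNA by TaqMan qRT-PCR, normalized to ACTB/GAPDH/POLR2A; bidirectional fit versus DMSO.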

Read-out in experiment [9]: ABC Transporter (ABCB1), ABCB1 (gene 5243)
As to the kind of experiment: LTEA_HepaRG_ABCB1: Life Technologies and Expression Analysis (LTEA) Assay for ABC Transporter (ABCB1) using HepaRG (AID 2283460). As to conditions: mRNA level, 48 h; actives raise or lower the signal. In a few lines:
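HepaRG cells exposed in duplicate for 48 h in serum-free induction medium to eight half-log concentrations up to 100 uM in 0.5% DMSO. ABCB1 mRNA quantified by qRT-PCR, normalised to ACTB, GAPDH and POLR2A; fitted bidirectionally versus DMSO.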

Read-out in experiment [10]: ABC Transporter (ABCC3), ABCC3 (gene 8714)
Description: LTEA_HepaRG_ABCC3: Life Technologies and Expression Analysis (LTEA) Assay for ABC Transporter (ABCC3) using HepaRG (AID 2283462). As to conditions: mRNA level, 48 h; actives raise or lower the signal. In outline:
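HepaRG cells in serum-free induction medium were exposed for 48 h in duplicate to 8-point half-log concentrations topping at 100 uM in 0.5% DMSO. ABCC3 mRNA was measured by qRT-PCR normalized to ACTB, GAPDH and POLR2A, with bidirectional fitting versus DMSO.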

Read-out in experiment [11]: ABC Transporter (ABCB11), ABCB11 (gene 8647)
Description: LTEA_HepaRG_ABCB11: Life Technologies and Expression Analysis (LTEA) Assay for ABC Transporter (ABCB11) using HepaRG (AID 2283463). As to conditions: mRNA level, 48 h; actives raise or lower the signal. In a few lines:
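Differentiated human HepaRG cells in serum-free induction medium, dosed in duplicate for 48 h. Eight-point half-log series from 100 uM in 0.5% DMSO; ABCB11 mRNA by qRT-PCR, normalized to ACTB, GAPDH, POLR2A, fitted bidirectionally versus DMSO.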

Read-out in experiment [12]: ABC Transporter (ABCC2), ABCC2 (gene 1244)
As to the kind of experiment: LTEA_HepaRG_ABCC2: Life Technologies and Expression Analysis (LTEA) Assay for ABC Transporter (ABCC2) using HepaRG (AID 2283464). The note with it: mRNA level, 48 h; actives raise or lower the signal. In a few lines:
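HepaRG cells were plated 48 h, switched to serum-free induction medium, then exposed in duplicate for 48 h to 8 concentrations (top 100 uM, half-log steps, 0.5% DMSO). ABCC2 mRNA was measured by qRT-PCR normalized to ACTB/GAPDH/POLR2A; bidirectional fitting versus DMSO.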

Read-out in experiment [13]: Broad substrate specificity ATP-binding cassette transporter ABCG2 (Homo sapiens) (UniProt Q9UNQ0)
Description: LTEA_HepaRG_ABCG2: Life Technologies and Expression Analysis (LTEA) Assay for ABC Transporter (ABCG2) using HepaRG (AID 2283465). As to conditions: mRNA level, 48 h; actives raise or lower the signal. In outline: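 Differentiated HepaRG cells were exposed for 48 h in serum-free induction medium to 8 half-log concentrations, top 100 uM, in 0.5% DMSO. ABCG2 mRNA was measured by qRT-PCR, normalized to ACTB, GAPDH and POLR2A, with bidirectional fitting versus DMSO.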

Read-out in experiment [14]: ATP-citrate lyase (ACLY), ACLY (gene 47)
Description: LTEA_HepaRG_ACLY: Life Technologies and Expression Analysis (LTEA) Assay for ATP-citrate lyase (ACLY) using HepaRG (AID 2283466). As to conditions: mRNA level, 48 h; actives raise or lower the signal. In outline:
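Differentiated HepaRG cells exposed 48 h in serum-free induction medium to eight half-log concentrations up to 100 uM in 0.5% DMSO, duplicates. Transcript measured by Fluidigm TaqMan qRT-PCR, normalized to ACTB, GAPDH, POLR2A; bidirectional fit versus DMSO.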

Read-out in experiment [15]: Peroxisomal acyl-coenzyme A oxidase 1 (ACOX1) gene, ACOX1 (gene 51)
As to the kind of experiment: LTEA_HepaRG_ACOX1: Life Technologies and Expression Analysis (LTEA) Assay for Peroxisomal acyl-coenzyme A oxidase 1 (ACOX1) gene using HepaRG (AID 2283467). The note with it: mRNA level, 48 h; actives raise or lower the signal. In a few lines: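 HepaRG cells, plated 48 h then switched to serum-free induction medium, were exposed in duplicate for 48 h to 8-point half-log concentrations up to 100 uM in 0.5% DMSO. ACOX1 mRNA was measured by qRT-PCR, normalized to ACTB/GAPDH/POLR2A, and fitted bidirectionally versus DMSO.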

Read-out in experiment [16]: Alkaline Phosphatase, Placental (ALPP) gene, ALPP (gene 250)
Description: LTEA_HepaRG_ALPP: Life Technologies and Expression Analysis (LTEA) Assay for Alkaline Phosphatase, Placental (ALPP) gene using HepaRG (AID 2283468). The note with it: mRNA level, 48 h; actives raise or lower the signal. In outline: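 Differentiated human HepaRG cells were plated and cultured 48 h, then exposed in duplicate for 48 h in serum-free induction medium to eight half-log concentrations from 100 uM in 0.5% DMSO. ALPP mRNA was measured by TaqMan qRT-PCR, normalized to ACTB, GAPDH, POLR2A.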

Read-out in experiment [17]: Bcl-2 (BAD) gene, BAD (gene 572)
As to the kind of experiment: LTEA_HepaRG_BAD: Life Technologies and Expression Analysis (LTEA) Assay for Bcl-2 (BAD) gene using HepaRG (AID 2283469). As to conditions: mRNA level, 48 h; actives raise or lower the signal. In a few lines: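 Differentiated HepaRG cells were exposed in duplicate in 0.5% DMSO for 48 h to eight-point half-log concentrations up to 100 uM. BAD mRNA was measured by Fluidigm TaqMan qRT-PCR, normalized to ACTB, GAPDH and POLR2A, and fitted bidirectionally against DMSO.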

Read-out in experiment [18]: Bcl-2 (BAX) gene, BAX (gene 581)
Description: LTEA_HepaRG_BAX: Life Technologies and Expression Analysis (LTEA) Assay for Bcl-2 (BAX) gene using HepaRG (AID 2283470). The note with it: mRNA level, 48 h; actives raise or lower the signal. In outline: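 HepaRG (human liver), 48 h exposure, duplicate wells. 8-pt curve, half-log from 100 uM, 0.5% DMSO. BAX transcript by TaqMan qRT-PCR; ACTB/GAPDH/POLR2A normalization; gain or loss vs DMSO baseline.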

Experiment [19] is described as follows: CEETOX_H295R_TESTO: CeeTox H295R High-throughput Steroidogenesis Assay for Testosterone (TESTO) (AID 2283457). The note with it: actives raise or lower the signal. In a few lines:
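H295R human adrenal cells in DMEM/F12 with ITS+ and Nu-Serum, exposed to chemicals for 48 h. Testosterone in medium measured by MTBE extraction, reverse-phase HPLC-MS/MS; bidirectional fit versus DMSO baseline. MTT viability checked in same wells.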

The structures appear in SMILES notation. Active and inactive are the calls of the source. The calls were made as follows: active = hit-call score of the fitted dose curve at least 0.9, where 1 is the maximum; inactive = score below 0.9.

Chain of Broad substrate specificity ATP-binding cassette transporter ABCG2 (Homo sapiens) (Q9UNQ0 whole entry, looked up): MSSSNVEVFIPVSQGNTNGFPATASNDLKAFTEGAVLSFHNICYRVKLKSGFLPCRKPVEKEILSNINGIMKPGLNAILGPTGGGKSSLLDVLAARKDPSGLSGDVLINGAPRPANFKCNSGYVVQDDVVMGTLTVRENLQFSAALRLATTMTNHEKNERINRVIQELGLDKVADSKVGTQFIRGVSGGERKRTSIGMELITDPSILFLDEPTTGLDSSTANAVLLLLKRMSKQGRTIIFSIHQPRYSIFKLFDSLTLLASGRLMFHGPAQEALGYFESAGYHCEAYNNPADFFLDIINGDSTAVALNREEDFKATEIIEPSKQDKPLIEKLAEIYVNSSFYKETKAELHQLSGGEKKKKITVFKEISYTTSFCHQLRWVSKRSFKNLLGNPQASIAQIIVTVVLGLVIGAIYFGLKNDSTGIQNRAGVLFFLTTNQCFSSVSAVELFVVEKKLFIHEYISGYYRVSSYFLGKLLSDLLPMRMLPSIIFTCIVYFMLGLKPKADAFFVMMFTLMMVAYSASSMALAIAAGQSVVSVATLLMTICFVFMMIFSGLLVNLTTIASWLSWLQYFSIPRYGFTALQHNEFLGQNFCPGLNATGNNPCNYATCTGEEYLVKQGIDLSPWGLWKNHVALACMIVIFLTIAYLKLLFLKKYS

Regarding `CCCCCCCCOC(=O)c1ccc(C(=O)OCCCCCCCC)c(C(=O)OCCCCCCCC)c1`, the compound was called inactive in experiment [1], in [2], in [3], in [5], in experiment [6] and in experiment [7]. In addition, the compound was classed as inactive in [8], in [9], in [10], in experiment [11], in [12] and in experiment [13]. Also, the compound was called inactive in experiment [14], in experiment [15], in experiment [16], in experiment [17] and in experiment [18]. Further, the AC50 in experiment [4] was 50.5 µM (active).

On to `CNC(=O)Oc1cccc2c1OC(C)(C)C2`, for which the call in experiment [1], in experiment [2], in experiment [3], in experiment [5], in experiment [6] and in experiment [19] was inactive. Further, the result in experiment [8], in [9], in experiment [10], in [12], in experiment [13] and in experiment [14] was inactive. Further, the result in experiment [15], in experiment [16], in [17] and in experiment [18] was inactive. For the same compound, the figures for the concentration at half-maximal activity (AC50) in [4], in experiment [7] and in experiment [11] were 50 µM (active), 0.0409 µM (active) and 28.4 µM (active), respectively.
